The source of these data is the supplement of paper PMC7726561.

The assay has as its target HLA-C*04:01. The experiment in a line: thermal melting temperature (Tm) of peptide-HLA complex; higher = more thermostable pHLA complex. Here is the method: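 Endogenous HLA-C*04:01 ligands were detected in the thermostability assays of both the C1R-A*02:01 and C1R-B*07:02 lines. Lysates were heated 10 min at 37-73 °C and pHLA immunoprecipitated with W6/32. Peptides were quantified by DIA-MS and Tm was taken from a logistic sigmoid fit.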

With VFDEAVRV, the thermal melting temperature by setting is: (C1R-A*02:01) 52.4 °C; (C1R-B*07:02) 50.6 °C.

Regarding IWDETPLYF, the thermal melting temperature is 50.8 °C (C1R-A*02:01) and 51.8 °C (C1R-B*07:02).

FYDVQFKEL gave a thermal melting temperature (C1R-A*02:01) of 53.1 °C and a thermal melting temperature (C1R-B*07:02) of 52.5 °C.

In the case of VWDLFPEADKV, the thermal melting temperature is, setting by setting: (C1R-A*02:01) 54.5 °C; (C1R-B*07:02) 52.4 °C.

In the case of VTDPRVVDL, the thermal melting temperature is 53.8 °C (C1R-A*02:01) and 52.7 °C (C1R-B*07:02).

Consider VFDEAIRAV, for which the thermal melting temperature turned out to be 61.2 °C (C1R-A*02:01) and 61.5 °C (C1R-B*07:02).

Turning to FWDDAVKEV, the thermal melting temperature was found to be 46.6 °C (C1R-A*02:01) and 48.3 °C (C1R-B*07:02).

As for AWDIAIATM, the thermal melting temperature is, setting by setting: (C1R-A*02:01) 50.9 °C; (C1R-B*07:02) 49.6 °C.

In the case of SFDDTNEKF, the thermal melting temperature runs as follows: (C1R-A*02:01) 49.8 °C; (C1R-B*07:02) 48.2 °C.

On to QFDNYGEEF, for which the thermal melting temperature runs as follows: (C1R-A*02:01) 50.8 °C; (C1R-B*07:02) 55.5 °C.

As to FFEVSPVSF, the thermal melting temperature turned out to be 49.9 °C (C1R-A*02:01) and 46.6 °C (C1R-B*07:02).

Take FYDERIVVV: the thermal melting temperature reads like this: (C1R-A*02:01) 63.9 °C; (C1R-B*07:02) 62.3 °C.

In the case of VFDVLDGEEM, the thermal melting temperature came out at 53.4 °C (C1R-A*02:01) and 60.9 °C (C1R-B*07:02).

IYDPNLAFL displayed a thermal melting temperature (C1R-A*02:01) of 58.9 °C and a thermal melting temperature (C1R-B*07:02) of 56 °C.

As to YFDPANGKF, the thermal melting temperature was determined as 57.6 °C (C1R-A*02:01) and 57.5 °C (C1R-B*07:02).

Regarding TYEGKPIFL, the thermal melting temperature is, setting by setting: (C1R-A*02:01) 52.9 °C; (C1R-B*07:02) 51.5 °C.

For the sequence FFDEVVKQM, the thermal melting temperature (C1R-A*02:01) was 58.8 °C and the thermal melting temperature (C1R-B*07:02) was 60.5 °C.

HFDPEVYL: the thermal melting temperature by setting is: (C1R-A*02:01) 54.6 °C; (C1R-B*07:02) 53.2 °C.

On to VLDDKLVFV, for which the thermal melting temperature is 61.8 °C (C1R-A*02:01) and 48.9 °C (C1R-B*07:02).

As for LWDSAVSHF, the thermal melting temperature by setting is: (C1R-A*02:01) 55.1 °C; (C1R-B*07:02) 55.6 °C.

In turn, LFHPSNVEM showed a thermal melting temperature (C1R-A*02:01) of 46 °C and a thermal melting temperature (C1R-B*07:02) of 46.4 °C.

IFSEKPVFV: the thermal melting temperature is, setting by setting: (C1R-A*02:01) 60 °C; (C1R-B*07:02) 57 °C.

Sequence VIDEPVRL showed a thermal melting temperature (C1R-A*02:01) of 50 °C and a thermal melting temperature (C1R-B*07:02) of 50.3 °C.

On to NPDDVFREF, for which the thermal melting temperature by setting is: (C1R-A*02:01) 61.2 °C; (C1R-B*07:02) 62.7 °C.
